# From publication PMC7862700, “An all-to-all approach to the identification of sequence-specific readers for epigenetic DNA modifications on cytosine”
# How the values were obtained:
# Experiment in all cases: DAPPL (digital affinity profiling via proximity ligation, sequencing); 10 mM Tris-HCl pH 7.5, 50 mM NaCl, 1 mM DTT, 4% glycerol, room temperature, 30 min; GST-TFs on glutathione beads, 16-mer random dsDNA library, 0.1% formaldehyde crosslink after washing; high values mean tight binding
# FLI1 = target: T1, FLI1 (Homo sapiens, UniProt Q01543 1-452); conditions: protein: recombinant; tags: N-terminal GST; dsDNA, one strand shown
# T1 sequence: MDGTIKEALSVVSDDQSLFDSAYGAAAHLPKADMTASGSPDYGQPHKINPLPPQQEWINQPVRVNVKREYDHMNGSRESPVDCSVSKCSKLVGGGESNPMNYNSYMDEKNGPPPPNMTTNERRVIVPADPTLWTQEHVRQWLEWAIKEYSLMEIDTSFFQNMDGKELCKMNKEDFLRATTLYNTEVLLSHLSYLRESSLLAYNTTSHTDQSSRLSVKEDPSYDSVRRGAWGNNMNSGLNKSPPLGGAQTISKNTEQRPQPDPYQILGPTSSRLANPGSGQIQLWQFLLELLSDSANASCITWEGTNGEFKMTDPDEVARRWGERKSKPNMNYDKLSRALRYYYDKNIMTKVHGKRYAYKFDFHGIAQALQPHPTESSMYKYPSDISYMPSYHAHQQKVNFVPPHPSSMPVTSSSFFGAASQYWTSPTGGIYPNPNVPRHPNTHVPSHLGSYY
# Summary of the method: (§1)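 A tag-only sample was pooled with DNA-barcoded human transcription factors that had been expressed in yeast as GST fusions and captured on glutathione beads. The pools were incubated for 30 min at room temperature with 200 nmole of a random double-stranded 16-mer DNA library in Tris/NaCl/DTT/glycerol buffer, then washed, crosslinked with 0.1% formaldehyde, proximity-ligated (BsaI/T4 ligase, 1 h, 37 °C), PCR-amplified and sequenced on an Illumina NextSeq500. Binding signal is each hexamer's read frequency for a factor divided by its frequency for the tag-only sample.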
# ELK1 = target: T2, ELK1 (Homo sapiens, UniProt P19419 1-428); conditions: protein: recombinant; tags: N-terminal GST; dsDNA, one strand shown
# T2 sequence: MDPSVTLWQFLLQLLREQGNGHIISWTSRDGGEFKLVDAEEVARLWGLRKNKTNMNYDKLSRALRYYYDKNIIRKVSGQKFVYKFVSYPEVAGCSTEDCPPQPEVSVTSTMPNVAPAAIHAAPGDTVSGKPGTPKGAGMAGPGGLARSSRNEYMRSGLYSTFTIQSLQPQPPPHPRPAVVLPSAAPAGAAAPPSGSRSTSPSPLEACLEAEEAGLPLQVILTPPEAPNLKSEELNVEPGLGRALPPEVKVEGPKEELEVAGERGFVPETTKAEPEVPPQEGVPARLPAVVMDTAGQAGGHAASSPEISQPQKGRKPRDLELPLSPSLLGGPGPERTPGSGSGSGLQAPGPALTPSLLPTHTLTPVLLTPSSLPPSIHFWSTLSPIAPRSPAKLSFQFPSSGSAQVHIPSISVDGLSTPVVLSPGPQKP
# Summary of the method: as §1
# GABPA = target: T3, GABPA (Homo sapiens, UniProt Q06546 1-454); conditions: protein: recombinant; tags: N-terminal GST; dsDNA, one strand shown
# T3 sequence: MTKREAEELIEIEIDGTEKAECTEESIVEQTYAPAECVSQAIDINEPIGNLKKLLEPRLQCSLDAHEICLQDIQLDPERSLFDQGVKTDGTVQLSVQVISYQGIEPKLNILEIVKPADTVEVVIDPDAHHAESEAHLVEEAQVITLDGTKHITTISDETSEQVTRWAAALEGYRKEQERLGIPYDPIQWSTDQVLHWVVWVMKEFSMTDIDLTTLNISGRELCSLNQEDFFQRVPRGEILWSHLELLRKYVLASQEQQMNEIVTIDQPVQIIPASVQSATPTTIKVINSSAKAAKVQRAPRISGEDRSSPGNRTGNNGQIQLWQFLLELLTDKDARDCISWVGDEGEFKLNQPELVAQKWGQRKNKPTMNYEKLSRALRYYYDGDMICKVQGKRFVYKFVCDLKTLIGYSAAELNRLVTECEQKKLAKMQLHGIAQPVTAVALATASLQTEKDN
# Summary of the method: as §1
# ERG = target: T4, ERG (Homo sapiens, UniProt P11308 1-479); conditions: protein: recombinant; tags: N-terminal GST; dsDNA, one strand shown
# T4 sequence: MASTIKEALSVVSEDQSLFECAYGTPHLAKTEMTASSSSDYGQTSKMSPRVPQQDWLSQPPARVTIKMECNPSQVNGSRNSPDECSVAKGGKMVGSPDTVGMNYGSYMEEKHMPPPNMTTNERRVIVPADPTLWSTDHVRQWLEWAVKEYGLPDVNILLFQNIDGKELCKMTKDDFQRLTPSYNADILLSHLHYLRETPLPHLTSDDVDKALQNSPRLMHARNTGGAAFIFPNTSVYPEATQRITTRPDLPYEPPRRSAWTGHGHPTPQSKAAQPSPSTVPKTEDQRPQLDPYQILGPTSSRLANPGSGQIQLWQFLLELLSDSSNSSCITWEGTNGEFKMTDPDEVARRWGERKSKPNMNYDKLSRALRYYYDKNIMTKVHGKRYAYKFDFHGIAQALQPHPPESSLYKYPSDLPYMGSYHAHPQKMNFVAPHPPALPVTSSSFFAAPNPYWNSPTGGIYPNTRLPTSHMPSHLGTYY
# Summary of the method: as §1
# ELF1 = ELF1 (Homo sapiens, UniProt P32519 1-619); conditions: protein: recombinant; tags: N-terminal GST; dsDNA, one strand shown
# Summary of the method: as §1
# EHF = target: T5, EHF (Homo sapiens, UniProt Q9NZC4 1-300); conditions: protein: recombinant; tags: N-terminal GST; dsDNA, one strand shown
# T5 sequence: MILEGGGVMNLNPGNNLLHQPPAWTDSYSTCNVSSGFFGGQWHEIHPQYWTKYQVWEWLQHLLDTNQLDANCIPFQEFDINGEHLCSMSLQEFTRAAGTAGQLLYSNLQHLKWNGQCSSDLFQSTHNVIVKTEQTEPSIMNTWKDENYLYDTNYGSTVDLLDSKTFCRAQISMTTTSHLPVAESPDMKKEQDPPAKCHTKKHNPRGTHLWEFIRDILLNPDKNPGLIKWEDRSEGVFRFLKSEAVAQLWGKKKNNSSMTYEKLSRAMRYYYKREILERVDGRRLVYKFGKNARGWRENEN
# Summary of the method: as §1
# SPI1 = SPI1 (Homo sapiens, UniProt P17947 1-270); conditions: protein: recombinant; tags: N-terminal GST; dsDNA, one strand shown
# Summary of the method: as §1
# SPIB = SPIB (Homo sapiens, UniProt Q01892 1-262); conditions: protein: recombinant; tags: N-terminal GST; dsDNA, one strand shown
# Summary of the method: as §1
# ELK3 = target: T6, ELK3 (Homo sapiens, UniProt P41970 1-407); conditions: protein: recombinant; tags: N-terminal GST; dsDNA, one strand shown
# T6 sequence: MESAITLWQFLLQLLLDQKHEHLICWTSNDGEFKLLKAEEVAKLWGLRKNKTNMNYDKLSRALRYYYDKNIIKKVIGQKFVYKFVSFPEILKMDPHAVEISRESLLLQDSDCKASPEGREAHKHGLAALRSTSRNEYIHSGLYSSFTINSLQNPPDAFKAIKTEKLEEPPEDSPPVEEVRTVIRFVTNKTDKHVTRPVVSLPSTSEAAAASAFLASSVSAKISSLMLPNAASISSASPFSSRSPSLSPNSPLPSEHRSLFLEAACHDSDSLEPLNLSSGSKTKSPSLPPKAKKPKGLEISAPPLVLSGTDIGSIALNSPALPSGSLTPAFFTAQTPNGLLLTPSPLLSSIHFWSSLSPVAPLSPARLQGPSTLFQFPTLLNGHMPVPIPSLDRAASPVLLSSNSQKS
# Summary of the method: as §1
# FEV = target: T7, FEV (Homo sapiens, UniProt Q99581 1-238); conditions: protein: recombinant; tags: N-terminal GST; dsDNA, one strand shown
# T7 sequence: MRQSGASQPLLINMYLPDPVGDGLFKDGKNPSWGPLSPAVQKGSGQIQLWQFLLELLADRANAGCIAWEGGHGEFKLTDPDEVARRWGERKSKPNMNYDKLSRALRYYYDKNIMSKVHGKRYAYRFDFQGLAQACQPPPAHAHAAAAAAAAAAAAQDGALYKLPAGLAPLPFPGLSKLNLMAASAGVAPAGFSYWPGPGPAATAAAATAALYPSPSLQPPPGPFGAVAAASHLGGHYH
# Summary of the method: as §1
# ETV5 = ETV5 (Homo sapiens, UniProt P41161 1-510); conditions: protein: recombinant; tags: N-terminal GST; dsDNA, one strand shown
# Summary of the method: as §1
# HSF1 = HSF1 (Homo sapiens, UniProt Q00613 1-529); conditions: protein: recombinant; tags: N-terminal GST; chain copies: 3; dsDNA, one strand shown
# Summary of the method: as §1
# SPIC = target: T8, SPIC (Homo sapiens, UniProt Q8N5J4 1-248); conditions: protein: recombinant; tags: N-terminal GST; dsDNA, one strand shown
# T8 sequence: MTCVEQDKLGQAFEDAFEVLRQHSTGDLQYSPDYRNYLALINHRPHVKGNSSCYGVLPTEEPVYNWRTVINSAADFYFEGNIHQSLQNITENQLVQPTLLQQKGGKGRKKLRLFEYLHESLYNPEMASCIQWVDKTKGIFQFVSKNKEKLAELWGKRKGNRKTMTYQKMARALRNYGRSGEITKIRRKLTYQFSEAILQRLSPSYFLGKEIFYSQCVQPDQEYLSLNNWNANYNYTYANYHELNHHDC
# Summary of the method: as §1
# ELF4 = ELF4 (Homo sapiens, UniProt Q99607 1-663); conditions: protein: recombinant; tags: N-terminal GST; dsDNA, one strand shown
# Summary of the method: as §1
# ELK4 = target: T9, ELK4 (Homo sapiens, UniProt P28324-2 1-405); conditions: protein: recombinant; tags: N-terminal GST; dsDNA, one strand shown
# T9 sequence: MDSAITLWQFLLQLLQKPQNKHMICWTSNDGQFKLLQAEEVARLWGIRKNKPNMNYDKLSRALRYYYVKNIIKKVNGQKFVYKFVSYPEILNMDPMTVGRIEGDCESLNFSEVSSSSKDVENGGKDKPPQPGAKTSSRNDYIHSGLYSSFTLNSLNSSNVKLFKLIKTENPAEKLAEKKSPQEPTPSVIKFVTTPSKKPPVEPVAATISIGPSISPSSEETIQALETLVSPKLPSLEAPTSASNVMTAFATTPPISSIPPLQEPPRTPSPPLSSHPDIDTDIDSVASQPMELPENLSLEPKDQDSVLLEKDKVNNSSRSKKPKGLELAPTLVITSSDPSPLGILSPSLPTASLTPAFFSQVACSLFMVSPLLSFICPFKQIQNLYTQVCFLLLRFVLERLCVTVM
# Summary of the method: as §1
# ETV2 = target: T10, ETV2 (Homo sapiens, UniProt O00321 1-342); conditions: protein: recombinant; tags: N-terminal GST; dsDNA, one strand shown
# T10 sequence: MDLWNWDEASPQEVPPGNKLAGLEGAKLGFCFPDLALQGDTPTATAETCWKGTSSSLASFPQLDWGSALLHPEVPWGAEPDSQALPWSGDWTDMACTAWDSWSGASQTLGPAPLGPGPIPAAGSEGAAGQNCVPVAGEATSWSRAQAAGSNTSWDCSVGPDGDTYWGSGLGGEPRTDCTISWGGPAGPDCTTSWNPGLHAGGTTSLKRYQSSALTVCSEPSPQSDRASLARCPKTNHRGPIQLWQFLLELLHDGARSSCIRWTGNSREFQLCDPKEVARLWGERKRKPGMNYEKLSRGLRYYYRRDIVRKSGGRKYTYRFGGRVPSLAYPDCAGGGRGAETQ
# Summary of the method: as §1
# ELF3 = target: T11, ELF3 (Homo sapiens, UniProt P78545 1-371); conditions: protein: recombinant; tags: N-terminal GST; dsDNA, one strand shown
# T11 sequence: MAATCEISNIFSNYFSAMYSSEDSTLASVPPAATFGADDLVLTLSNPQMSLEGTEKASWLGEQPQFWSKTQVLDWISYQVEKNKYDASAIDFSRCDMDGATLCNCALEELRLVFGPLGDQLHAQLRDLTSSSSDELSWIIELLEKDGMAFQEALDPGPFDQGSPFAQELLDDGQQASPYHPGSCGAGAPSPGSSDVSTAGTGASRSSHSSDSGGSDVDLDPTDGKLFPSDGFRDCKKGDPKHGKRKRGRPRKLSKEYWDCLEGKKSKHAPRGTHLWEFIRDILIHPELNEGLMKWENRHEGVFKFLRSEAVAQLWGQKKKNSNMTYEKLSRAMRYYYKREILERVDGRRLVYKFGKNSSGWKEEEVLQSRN
# Summary of the method: as §1
# CRX = CRX (Homo sapiens, UniProt O43186 1-299); conditions: protein: recombinant; tags: N-terminal GST; dsDNA, one strand shown
# Summary of the method: as §1
# ETV1 = ETV1 (Homo sapiens, UniProt P50549 1-477); conditions: protein: recombinant; tags: N-terminal GST; dsDNA, one strand shown
# Summary of the method: as §1
# CRX, sequence (O43186 whole entry): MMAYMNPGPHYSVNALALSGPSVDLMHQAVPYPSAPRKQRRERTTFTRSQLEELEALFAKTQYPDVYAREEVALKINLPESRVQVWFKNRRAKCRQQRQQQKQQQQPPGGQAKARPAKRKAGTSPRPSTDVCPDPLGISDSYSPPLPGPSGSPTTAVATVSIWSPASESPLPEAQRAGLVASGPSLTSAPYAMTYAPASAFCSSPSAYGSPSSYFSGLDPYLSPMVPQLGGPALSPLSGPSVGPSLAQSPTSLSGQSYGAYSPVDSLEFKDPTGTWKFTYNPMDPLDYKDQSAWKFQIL
# ELF1, sequence (P32519 whole entry): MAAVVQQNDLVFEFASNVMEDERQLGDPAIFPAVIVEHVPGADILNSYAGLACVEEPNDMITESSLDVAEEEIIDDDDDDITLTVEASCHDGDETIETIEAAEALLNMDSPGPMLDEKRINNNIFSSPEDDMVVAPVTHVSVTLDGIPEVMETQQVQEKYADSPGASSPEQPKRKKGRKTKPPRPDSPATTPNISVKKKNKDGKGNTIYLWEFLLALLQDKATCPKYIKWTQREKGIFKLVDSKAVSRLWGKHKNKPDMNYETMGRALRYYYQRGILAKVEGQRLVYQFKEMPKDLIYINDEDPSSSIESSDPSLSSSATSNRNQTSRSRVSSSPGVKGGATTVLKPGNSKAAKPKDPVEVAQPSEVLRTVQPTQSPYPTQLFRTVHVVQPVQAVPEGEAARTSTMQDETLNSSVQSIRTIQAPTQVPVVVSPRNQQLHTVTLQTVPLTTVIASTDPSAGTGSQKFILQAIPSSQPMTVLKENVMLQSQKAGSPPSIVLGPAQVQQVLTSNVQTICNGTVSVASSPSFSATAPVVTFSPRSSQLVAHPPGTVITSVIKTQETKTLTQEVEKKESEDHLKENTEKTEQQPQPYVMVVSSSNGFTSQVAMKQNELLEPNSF
# HSF1, sequence (Q00613 whole entry): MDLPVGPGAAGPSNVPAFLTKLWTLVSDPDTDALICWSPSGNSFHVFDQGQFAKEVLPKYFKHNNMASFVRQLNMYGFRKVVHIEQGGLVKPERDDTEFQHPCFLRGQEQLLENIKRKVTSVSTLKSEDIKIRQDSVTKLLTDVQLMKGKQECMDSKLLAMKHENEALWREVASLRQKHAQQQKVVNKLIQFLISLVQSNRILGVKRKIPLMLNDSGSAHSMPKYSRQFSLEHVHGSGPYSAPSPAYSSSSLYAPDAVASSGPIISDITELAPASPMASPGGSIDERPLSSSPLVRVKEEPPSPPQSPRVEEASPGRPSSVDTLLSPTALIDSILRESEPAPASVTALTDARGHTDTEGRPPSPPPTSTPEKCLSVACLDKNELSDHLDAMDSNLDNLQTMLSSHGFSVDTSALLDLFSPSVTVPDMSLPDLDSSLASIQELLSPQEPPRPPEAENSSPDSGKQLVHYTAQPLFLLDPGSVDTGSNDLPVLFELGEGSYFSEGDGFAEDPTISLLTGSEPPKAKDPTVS
# ETV1, sequence (P50549 whole entry): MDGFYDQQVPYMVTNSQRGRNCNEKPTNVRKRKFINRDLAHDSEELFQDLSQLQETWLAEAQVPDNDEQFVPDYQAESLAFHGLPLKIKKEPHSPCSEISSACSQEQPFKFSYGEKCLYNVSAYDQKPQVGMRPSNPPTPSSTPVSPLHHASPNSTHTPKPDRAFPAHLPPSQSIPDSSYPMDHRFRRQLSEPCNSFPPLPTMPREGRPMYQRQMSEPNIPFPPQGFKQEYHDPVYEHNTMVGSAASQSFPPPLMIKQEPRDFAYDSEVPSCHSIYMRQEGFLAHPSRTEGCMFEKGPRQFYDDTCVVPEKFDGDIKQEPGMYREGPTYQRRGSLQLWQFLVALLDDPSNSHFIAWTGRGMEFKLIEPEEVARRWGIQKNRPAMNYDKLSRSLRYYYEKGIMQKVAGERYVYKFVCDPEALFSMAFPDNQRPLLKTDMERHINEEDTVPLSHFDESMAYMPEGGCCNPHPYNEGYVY
# SPIB, sequence (Q01892 whole entry): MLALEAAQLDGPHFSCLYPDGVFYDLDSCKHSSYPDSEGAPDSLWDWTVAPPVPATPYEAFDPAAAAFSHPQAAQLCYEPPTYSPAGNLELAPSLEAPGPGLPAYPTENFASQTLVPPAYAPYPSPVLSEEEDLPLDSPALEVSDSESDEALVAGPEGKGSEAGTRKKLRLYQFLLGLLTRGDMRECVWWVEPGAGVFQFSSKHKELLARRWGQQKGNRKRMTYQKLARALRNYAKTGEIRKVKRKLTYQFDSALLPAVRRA
# ETV5, sequence (P41161 whole entry): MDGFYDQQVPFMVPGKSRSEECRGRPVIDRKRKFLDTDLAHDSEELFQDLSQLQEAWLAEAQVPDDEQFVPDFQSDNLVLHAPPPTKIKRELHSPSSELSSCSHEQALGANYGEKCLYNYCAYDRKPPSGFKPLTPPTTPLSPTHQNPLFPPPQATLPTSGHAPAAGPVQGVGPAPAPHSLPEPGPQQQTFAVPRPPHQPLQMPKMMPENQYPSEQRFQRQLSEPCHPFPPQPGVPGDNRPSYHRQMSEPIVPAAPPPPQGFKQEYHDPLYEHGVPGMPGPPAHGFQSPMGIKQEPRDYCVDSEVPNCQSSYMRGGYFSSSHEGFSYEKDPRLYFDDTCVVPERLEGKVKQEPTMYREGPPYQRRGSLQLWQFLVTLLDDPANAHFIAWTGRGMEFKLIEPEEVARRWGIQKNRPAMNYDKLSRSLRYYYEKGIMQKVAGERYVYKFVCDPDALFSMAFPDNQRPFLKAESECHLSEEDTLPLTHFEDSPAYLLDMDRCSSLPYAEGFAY
# ELF4, sequence (Q99607 whole entry): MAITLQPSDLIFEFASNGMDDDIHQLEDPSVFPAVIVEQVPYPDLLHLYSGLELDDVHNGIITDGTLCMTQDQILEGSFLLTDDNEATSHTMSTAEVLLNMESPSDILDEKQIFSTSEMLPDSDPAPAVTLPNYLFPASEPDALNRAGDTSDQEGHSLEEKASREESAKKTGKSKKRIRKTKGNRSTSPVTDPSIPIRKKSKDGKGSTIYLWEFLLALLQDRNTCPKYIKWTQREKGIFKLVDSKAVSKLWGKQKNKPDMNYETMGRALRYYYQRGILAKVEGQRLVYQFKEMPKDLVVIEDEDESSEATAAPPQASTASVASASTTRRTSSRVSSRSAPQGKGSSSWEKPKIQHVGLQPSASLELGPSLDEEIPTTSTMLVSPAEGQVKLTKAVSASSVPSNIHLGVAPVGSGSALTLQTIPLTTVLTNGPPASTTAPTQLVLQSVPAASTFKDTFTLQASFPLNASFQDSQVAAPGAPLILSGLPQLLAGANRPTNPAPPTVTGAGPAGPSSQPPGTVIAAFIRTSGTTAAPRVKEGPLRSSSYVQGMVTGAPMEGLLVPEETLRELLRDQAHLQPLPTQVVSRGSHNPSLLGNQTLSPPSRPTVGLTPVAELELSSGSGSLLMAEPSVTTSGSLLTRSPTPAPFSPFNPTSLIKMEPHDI
sequence,measurement,setting,value
CTTCTC,binding signal,FLI1,"1.38 fold enrichment (6-mer frequency, TF over GST control)"
same,binding signal,ELK1,"1.39 fold enrichment (6-mer frequency, TF over GST control)"
same,binding signal,GABPA,"1.39 fold enrichment (6-mer frequency, TF over GST control)"
same,binding signal,ERG,"1.3 fold enrichment (6-mer frequency, TF over GST control)"
same,binding signal,ELF1,"1.41 fold enrichment (6-mer frequency, TF over GST control)"
same,binding signal,EHF,"1.37 fold enrichment (6-mer frequency, TF over GST control)"
same,binding signal,SPI1,"1.4 fold enrichment (6-mer frequency, TF over GST control)"
same,binding signal,SPIB,"1.34 fold enrichment (6-mer frequency, TF over GST control)"
same,binding signal,ELK3,"1.39 fold enrichment (6-mer frequency, TF over GST control)"
same,binding signal,FEV,"1.35 fold enrichment (6-mer frequency, TF over GST control)"
same,binding signal,ETV5,"1.27 fold enrichment (6-mer frequency, TF over GST control)"
same,binding signal,HSF1,"2.19 fold enrichment (6-mer frequency, TF over GST control)"
same,binding signal,SPIC,"1.55 fold enrichment (6-mer frequency, TF over GST control)"
same,binding signal,ELF4,"1.39 fold enrichment (6-mer frequency, TF over GST control)"
same,binding signal,ELK4,"1.42 fold enrichment (6-mer frequency, TF over GST control)"
same,binding signal,ETV2,"1.39 fold enrichment (6-mer frequency, TF over GST control)"
same,binding signal,ELF3,"1.47 fold enrichment (6-mer frequency, TF over GST control)"
same,binding signal,CRX,"1.56 fold enrichment (6-mer frequency, TF over GST control)"
same,binding signal,ETV1,"1.39 fold enrichment (6-mer frequency, TF over GST control)"
